Experimental findings from PubChem BioAssay are described below.

Several values for one entry are separate records, joined by “and”; a condition that tells them apart may be missing. Equal values may be shown once. For some of these results: Measured potencies and affinities stand elsewhere. Activity calls are given as the source filed them.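 The calls were made as follows, unless noted: active = at least 20% inhibition of 6-phosphogluconate dehydrogenase activity; inactive = the rest.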

Assay [1] addresses 6-phosphogluconate dehydrogenase, decarboxylating (Homo sapiens) (UniProt P52209). Description: 6PGD enzyme inhibitors, primary screen, biochemical, human, recombinant enzyme, NADPH absorbance (AID 1159550). As to conditions: recombinant 6PGD, NADPH absorbance 341 nm; at 10 µM; stronger effect = higher value.
For assay [2], the target named is NAD(+) hydrolase SARM1 (Homo sapiens) (UniProt Q6SZW1). Briefly: SARM1 TIR NADase inhibitors, cell lysate, NAD-Glo luminescence (AID 1508614;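 active = compound whose remaining NAD level is above about 45 nM, limit read from the data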;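 also: higher remaining NAD means stronger inhibition of SARM1 NADase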). As to conditions: SAM-TIR HEK293T lysate NADase, at 1 µM, stronger effect = higher value.
NAD(+) hydrolase SARM1 (Homo sapiens), sequence (Q6SZW1 whole entry, looked up, the tested form may be a part): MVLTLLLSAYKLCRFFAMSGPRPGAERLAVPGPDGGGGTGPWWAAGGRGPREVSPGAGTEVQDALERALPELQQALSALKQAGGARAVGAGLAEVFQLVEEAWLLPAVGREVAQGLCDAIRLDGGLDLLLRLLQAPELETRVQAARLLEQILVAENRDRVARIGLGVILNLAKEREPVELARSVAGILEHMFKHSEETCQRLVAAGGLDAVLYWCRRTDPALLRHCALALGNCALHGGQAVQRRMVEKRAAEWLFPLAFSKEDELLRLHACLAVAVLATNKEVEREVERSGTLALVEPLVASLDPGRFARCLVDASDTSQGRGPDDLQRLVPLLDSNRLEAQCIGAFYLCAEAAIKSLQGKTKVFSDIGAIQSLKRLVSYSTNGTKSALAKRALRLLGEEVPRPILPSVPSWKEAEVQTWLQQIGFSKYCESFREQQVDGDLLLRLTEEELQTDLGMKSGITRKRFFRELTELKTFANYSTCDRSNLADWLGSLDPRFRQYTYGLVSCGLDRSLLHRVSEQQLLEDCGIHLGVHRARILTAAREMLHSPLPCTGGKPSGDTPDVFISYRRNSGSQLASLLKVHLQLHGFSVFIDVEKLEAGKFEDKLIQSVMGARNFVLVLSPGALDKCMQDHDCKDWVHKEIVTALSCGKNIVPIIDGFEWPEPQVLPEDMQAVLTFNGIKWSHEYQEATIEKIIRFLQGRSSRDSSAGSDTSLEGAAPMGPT
Assay [3] addresses Mitogen-activated protein kinase 7 (Homo sapiens) (UniProt Q13164). Briefly: ERK5 transactivation activators in reporter cells, primary screen, cell-based, HTS (AID 1508626;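 active = luciferase signal above three times the same-plate solvent-only control wells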;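 also: luciferase driven by Gal4-ERK5 fusion binding five Gal4 sites before minimal TATA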). As to conditions: HeLa Gal4-ERK5 transactivation, 18 h, at 5 µM, stronger effect = higher value.
Assay [4] is described as follows: survival rescue of mitochondrial mutant cells in low glucose, primary screen, MELAS cybrids, Rieske KO mouse fibroblasts, CellTiter-Glo (AID 1508586;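 active = mean z-score across replicates of 1.96 or higher in either the MELAS or the Rieske mutant cell line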;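 also: z relative to plate mean and SD of compound and empty wells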).
A short description of assay [5]: hESC survival regulators, cell-based (AID 493140; call rule not given here;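 also: cells exposed to compounds for four days before counting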). As to conditions: human embryonic stem cell survival screen; stronger effect = higher value.
The nature of assay [6]: liver-stage malaria parasite growth inhibition, primary screen, cell-based, HepG2, luciferase luminescence, HepG2 viability (AID 624349; in the data active = parasite load remaining mostly below about 12%, no sharp cut-off; inactive = mostly above about 10%;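 also: 100% = mean of DMSO negative control wells on the same plate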). As to conditions: P. berghei liver stage in HepG2, luciferase luminescence, concentration not given here; parasite load remaining: stronger effect = lower value; viability: measured here: HepG2 viability without parasites.
A short description of assay [7]: polyglutamine-triggered caspase-3 activation inhibitors, cell-based (AID 1583). As to conditions: polyglutamine-induced caspase-3 activation, cell assay; stronger effect = higher value;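 tested at 10 µM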.
Assay [8] is described as follows: suppressors of polyQ aggregation in yeast, 75Q-TubU reporter (AID 1593). As to conditions: Yeast 75Q polyglutamine aggregation reporter.
The nature of assay [9]: rescue of polyQ-huntingtin neuronal dysfunction in worms, whole organism, C. elegans mechanosensory neurons, N-terminal huntingtin (AID 1599). As to conditions: touch response, stronger effect = higher value.
The nature of assay [10]: inhibitors of mitochondrial cytochrome c release, biochemical, purified mitochondria (AID 1603).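 Also: mouse liver mitochondria challenged with calcium chloride; signal normalized to the plate average as 100%.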 As to conditions: stronger effect = lower value.
Assay [11] can be described thus: inhibitors of polyQ protein aggregation (AID 1604). As to conditions: polyglutamine-induced protein aggregation inhibition assay; stronger effect = higher value; tested at 2.5 µM.
Assay [12] in a line: enhancers of glutamate uptake in motor neurons, MN-1 cell line (AID 1612).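 Also: tested at 1 µM final; 0% = mean of DMSO vehicle wells on each plate; positive means more glutamate uptake than control and negative means less.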 As to conditions: MN-1 motor neuron cells, stronger effect = higher value.
Assay [13] can be described thus: reducers of polyQ inclusions in PC12 cells, cell-based, NGF-treated PC12, GFPQ80 (AID 1614).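 Also: lower means fewer inclusions and 0 means no inclusions at all.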 As to conditions: PC12 NGF-treated GFP-polyQ80 inclusion reduction.
Assay [14] in a line: suppressors of polyglutamine aggregation in yeast, 75Q-TubH (AID 1616). As to conditions: S. cerevisiae 75Q-TubH polyglutamine aggregation suppression; stronger effect = higher value.
Assay [15] is described as follows: sensitizers of A549 cells to miR-34 induction, primary screen, imaging, A549 dox-inducible miR-34, nuclei and caspase counts (AID 1347080;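 active = compounds whose cell count with miR-34 switched on is under 0.7 times the count with it off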). As to conditions: A549 miR-34 inducible, Hoechst nuclei count, 48 h.

6-phosphogluconate dehydrogenase, decarboxylating (Homo sapiens), sequence (P52209 whole entry, looked up): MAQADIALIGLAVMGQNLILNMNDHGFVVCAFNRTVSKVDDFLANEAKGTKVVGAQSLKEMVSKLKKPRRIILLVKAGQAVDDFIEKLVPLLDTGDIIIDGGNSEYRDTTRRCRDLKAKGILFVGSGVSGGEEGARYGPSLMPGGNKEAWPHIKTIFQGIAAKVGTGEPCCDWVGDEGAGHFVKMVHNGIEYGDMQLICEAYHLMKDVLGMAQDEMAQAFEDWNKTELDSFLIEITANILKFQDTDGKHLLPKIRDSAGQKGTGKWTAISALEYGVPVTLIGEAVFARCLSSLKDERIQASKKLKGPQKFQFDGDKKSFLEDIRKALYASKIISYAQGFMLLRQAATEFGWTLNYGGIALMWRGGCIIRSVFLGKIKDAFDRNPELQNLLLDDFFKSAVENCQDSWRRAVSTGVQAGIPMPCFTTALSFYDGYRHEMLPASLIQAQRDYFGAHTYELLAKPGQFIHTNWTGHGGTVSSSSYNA
Mitogen-activated protein kinase 7 (Homo sapiens), sequence (Q13164 whole entry, looked up, the tested form may be a part): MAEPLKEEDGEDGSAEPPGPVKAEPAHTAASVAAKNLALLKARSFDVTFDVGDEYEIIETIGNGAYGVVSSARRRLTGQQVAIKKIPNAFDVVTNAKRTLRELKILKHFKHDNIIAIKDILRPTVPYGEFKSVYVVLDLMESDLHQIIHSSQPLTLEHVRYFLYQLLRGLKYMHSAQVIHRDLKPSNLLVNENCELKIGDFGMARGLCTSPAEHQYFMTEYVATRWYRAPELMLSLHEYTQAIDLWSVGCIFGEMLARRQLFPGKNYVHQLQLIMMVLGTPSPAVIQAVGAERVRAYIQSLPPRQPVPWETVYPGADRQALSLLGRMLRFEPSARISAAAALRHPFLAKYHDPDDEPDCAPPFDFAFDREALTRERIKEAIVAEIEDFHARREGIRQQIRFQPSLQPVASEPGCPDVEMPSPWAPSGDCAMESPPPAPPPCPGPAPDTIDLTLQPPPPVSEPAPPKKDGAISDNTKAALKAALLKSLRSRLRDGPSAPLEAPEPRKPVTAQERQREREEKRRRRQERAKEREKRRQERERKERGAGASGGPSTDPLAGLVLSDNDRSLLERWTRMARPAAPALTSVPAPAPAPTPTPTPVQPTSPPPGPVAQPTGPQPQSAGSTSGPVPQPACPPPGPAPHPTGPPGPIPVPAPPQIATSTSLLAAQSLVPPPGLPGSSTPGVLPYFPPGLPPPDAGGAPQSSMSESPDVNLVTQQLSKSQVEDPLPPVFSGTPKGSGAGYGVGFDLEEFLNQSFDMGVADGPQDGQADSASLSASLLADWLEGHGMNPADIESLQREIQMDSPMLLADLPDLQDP

Take `CC(=O)NC(CC(C)C)C(=O)O` (centres undefined): the inhibition in [1] is 4.75% (inactive). In [2], the remaining NAD is 10 nM (inactive).

For `NC[C@H]1O[C@H](O[C@H]2[C@H](O[C@@H]3O[C@H](CO)[C@@H](O)[C@H]3O)[C@@H](O)[C@H](N)C[C@@H]2N)[C@H](N)[C@@H](O)[C@@H]1O`, the inhibition in assay [1] is -2.01% (inactive). For the same compound, in assay [2], the remaining NAD is 10 nM (inactive). For the same compound, the luciferase signal in assay [3] is 40 AU (inactive).

For `CC(=O)[C@@]1(O)CC[C@H]2[C@@H]3C=C(Cl)C4=CC(=O)[C@@H]5C[C@@H]5[C@]4(C)[C@H]3CC[C@@]21C`, in assay [1], the inhibition is 3.58% (inactive). Also, the remaining NAD in assay [2] is 10 nM (inactive). Further, in [3], the luciferase signal was 32 AU (inactive).

For `C[C@@H]1C[C@H]2[C@@H]3C[C@H](F)C4=CC(=O)C=C[C@]4(C)[C@@]3(F)[C@@H](O)C[C@]2(C)[C@@]1(O)C(=O)COC(=O)C(C)(C)C`, the inhibition in assay [1] was 8.08% (inactive). For the same compound, the z-score in assay [4] (MELAS cybrid survival, CellTiter-Glo 48 h, stronger effect = higher value) was 0.627 (inactive); in assay [4] (Rieske KO mouse fibroblast survival, CellTiter-Glo 72 h) it was 0.671. The remaining NAD in assay [2] was 10 nM (inactive).

For the compound `CC(=O)OCC(=O)[C@@]1(O)CC[C@H]2[C@@H]3CCC4=CC(=O)CC[C@]4(C)[C@@]3(F)[C@@H](O)C[C@@]21C`, the survival in assay [5] was 16.7 (inactive). In [6], the parasite load remaining was 136% (inactive) and the viability came out at 91.3%. Moreover, in [1], the inhibition is -10.7% (inactive). The remaining NAD in [2] is 10 nM (inactive). The luciferase signal in [3] was 84 AU (inactive).

As for `CC1CCCC(C)N1NC(=O)c1ccc(Cl)c(S(N)(=O)=O)c1` (centres undefined), the inhibition in [7] was 16.7%; in assay [1], 6.91% (inactive). Moreover, in assay [8], the score came to 1.67. In [9], this compound registered a rescue above control of -10.1. The cytochrome c release ratio in [10] was 0.96. The compound further showed an inhibition of aggregation in assay [11] of 25.5%. In addition, the glutamate uptake change in assay [12] was -0.09%. Also, in assay [13], the inclusion score was 2. Moreover, in [14], the aggregation suppression score was found to be 1.2. Moreover, the survival in assay [5] is 5.92 (inactive). Also, the parasite load remaining in [6] is 92.4% (inactive) and 77.2% (inactive). Further, the viability in assay [6] was 76.8% and 96.5%. Besides, the fold change in assay [15] (stronger effect = lower value, cell number ratio, induced over uninduced) is 0.9 (inactive); in assay [15] (measured here: relative caspase fold change +Dox/-Dox), 4.97. The cell count is 7530 in assay [15] (measured here: total cells with miR-34 induction, stronger effect = lower value) and 8360 in [15] (measured here: total cells without miR-34 induction).

A word on the inhibition: it is the change of the read-out against control, counted positive when it falls. The term viability denotes the share of living cells, or the viability signal relative to a control.
